# Experimental data reported in the supplement of paper PMC8728848.
# This excerpt belongs to a sample that is enriched for the strongest signals.
# What was measured:
# Assay in all cases: glycan array binding signal (z-score within array); higher = stronger binding
# Details in all cases: glycan notation: IUPAC condensed, linker removed
# Fuc(a1-2)Gal(b1-4)Glc = target: Fuc(a1-2)Gal(b1-4)Glc
# Outline: (§1)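 The binding signal is a Z-score computed within each array and averaged over linkers. Arrays of the same protein sequence at different concentrations or buffers were also averaged together. Data originate from 3228 arrays in the Consortium for Functional Glycomics database, kept only where the protein sequence was available.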
# [1] = target: Fuc(a1-2)[Gal(a1-3)]Gal(b1-4)Glc
# Outline: as §1
# Fuc(a1-3)GlcNAc = target: Fuc(a1-3)GlcNAc
# Outline: as §1
# [2] = target: Fuc(a1-3)[Gal3S(b1-4)]GlcNAc
# Outline: as §1
# Gal(a1-4)Gal(b1-4)Glc = target: Gal(a1-4)Gal(b1-4)Glc
# Outline: as §1
# Gal(b1-3)Gal(b1-4)GlcNAc = target: Gal(b1-3)Gal(b1-4)GlcNAc
# Outline: as §1
# [3] = target: Gal(b1-3)GlcNAc(b1-2)Man(a1-3)[Gal(b1-3)GlcNAc(b1-2)Man(a1-6)]Man(b1-4)GlcNAc(b1-4)GlcNAc
# Outline: as §1
# [4] = target: Gal(b1-4)GalNAc(b1-3)[Fuc(a1-2)]Gal(b1-4)GlcNAc
# Outline: as §1
# [5] = target: Gal(b1-4)GlcNAc(b1-2)Man(a1-3)[Gal(b1-4)GlcNAc(b1-2)Man(a1-6)]Man(b1-4)GlcNAc(b1-4)GlcNAc
# Outline: as §1
# Gal3S(b1-4)GlcNAc = target: Gal3S(b1-4)GlcNAc
# Outline: as §1
# Gal3S4S(b1-4)GlcNAc = target: Gal3S4S(b1-4)GlcNAc
# Outline: as §1
# Glc(a1-6)Glc(a1-6)Glc = target: Glc(a1-6)Glc(a1-6)Glc
# Outline: as §1
# GlcA(b1-3)GlcNAc = target: GlcA(b1-3)GlcNAc
# Outline: as §1
# [6] = target: GlcNAc(b1-3)[GlcNAc(b1-6)]Gal(b1-4)GlcNAc
# Outline: as §1
# [7] = target: GlcNAc(b1-3)[GlcNAc(b1-6)]GalNAc
# Outline: as §1
# [8] = target: GlcNAc(b1-4)Gal(b1-4)GlcNAc
# Outline: as §1
# Kdn(a2-3)Gal(b1-4)GlcNAc = target: Kdn(a2-3)Gal(b1-4)GlcNAc
# Outline: as §1
# [9] = target: Man(a1-2)Man(a1-2)Man(a1-6)[Man(a1-3)]Man
# Outline: as §1
# [10] = target: Man(a1-2)Man(a1-6)[Man(a1-3)]Man(a1-6)[Man(a1-2)Man(a1-2)Man(a1-3)]Man
# Outline: as §1
# [11] = target: Neu5Ac(a2-3)Gal(b1-3)GlcNAc(b1-3)Gal(b1-3)GlcNAc
# Outline: as §1
# [12] = target: Neu5Ac(a2-3)Gal(b1-4)GlcNAc(b1-3)Gal(b1-4)GlcNAc(b1-3)Gal(b1-4)GlcNAc
# Outline: as §1
# [13] = target: Neu5Ac(a2-3)Gal(b1-4)GlcNAc(b1-3)Gal(b1-4)[Fuc(a1-3)]GlcNAc
# Outline: as §1
# [14] = target: Neu5Ac(a2-3)Gal(b1-4)[Fuc(a1-3)]GlcNAc
# Outline: as §1
# [15] = target: Neu5Ac(a2-3)Gal6S(b1-4)[Fuc(a1-3)]GlcNAc
# Outline: as §1
# [16] = target: Neu5Ac(a2-6)Gal(b1-4)GlcNAc(b1-2)Man(a1-3)[Gal(b1-4)GlcNAc(b1-2)Man(a1-6)]Man(b1-4)GlcNAc(b1-4)GlcNAc
# Outline: as §1
# [17] = target: Neu5Ac(a2-6)Gal(b1-4)GlcNAc(b1-2)Man(a1-3)[Neu5Ac(a2-6)Gal(b1-4)GlcNAc(b1-2)Man(a1-6)]Man(b1-4)GlcNAc(b1-4)GlcNAc
# Outline: as §1
# [18] = target: Neu5Ac(a2-6)Gal(b1-4)GlcNAc(b1-3)Gal(b1-4)[Fuc(a1-3)]GlcNAc(b1-3)Gal(b1-4)[Fuc(a1-3)]GlcNAc
# Outline: as §1
# [19] = target: Neu5Gc(a2-3)Gal(b1-3)[Fuc(a1-4)]GlcNAc
# Outline: as §1
# Fuc(a1-2)Gal(b1-4)GlcNAc = target: Fuc(a1-2)Gal(b1-4)GlcNAc
# Outline: as §1
# [20] = target: Fuc(a1-2)Gal(b1-4)GlcNAc(b1-3)Gal(b1-4)GlcNAc(b1-3)Gal(b1-4)GlcNAc
# Outline: as §1
# [21] = target: Gal(a1-3)Gal(b1-4)[Fuc(a1-3)]GlcNAc
# Outline: as §1
# [22] = target: Gal(b1-3)[Neu5Ac(a2-6)]GlcNAc(b1-4)Gal(b1-4)Glc
# Outline: as §1
# Gal(b1-4)Glc6S = target: Gal(b1-4)Glc6S
# Outline: as §1
# Gal3S(b1-3)GalNAc = target: Gal3S(b1-3)GalNAc
# Outline: as §1
# Gal4S(b1-4)GlcNAc = target: Gal4S(b1-4)GlcNAc
# Outline: as §1
# Gal6S(b1-4)Glc = target: Gal6S(b1-4)Glc
# Outline: as §1
# GalNAc(a1-3)Gal = target: GalNAc(a1-3)Gal
# Outline: as §1
# [23] = target: Neu5Ac(a2-3)Gal(b1-3)[Fuc(a1-4)]GlcNAc
# Outline: as §1
# [24] = target: Neu5Ac(a2-3)Gal(b1-4)GlcNAc
# Outline: as §1
# [25] = target: Neu5Ac(a2-3)Gal(b1-4)[Fuc(a1-3)]GlcNAc(b1-3)Gal(b1-4)[Fuc(a1-3)]GlcNAc(b1-3)Gal(b1-4)[Fuc(a1-3)]GlcNAc
# Outline: as §1
# [26] = target: Neu5Ac(a2-8)Neu5Ac(a2-8)Neu5Ac(a2-3)Gal(b1-4)Glc
# Outline: as §1
# [27] = target: Neu5Gc(a2-3)Gal(b1-4)GlcNAc
# Outline: as §1
# [28] = target: Neu5Gc(a2-6)Gal(b1-4)GlcNAc
# Outline: as §1
# [29] = target: Fuc(a1-2)Gal(b1-4)[Fuc(a1-3)]GalNAc(b1-3)Gal(b1-4)[Fuc(a1-3)]GlcNAc
# Outline: as §1
# [30] = target: Fuc(a1-2)[Gal(a1-3)]Gal(b1-4)GlcNAc
# Outline: as §1
# [31] = target: Fuc(a1-2)[GalNAc(a1-3)]Gal(b1-4)GlcNAc
# Outline: as §1
# [32] = target: Fuc(a1-3)[Gal(b1-4)]GlcNAc(b1-4)Gal(b1-4)[Fuc(a1-3)]GlcNAc
# Outline: as §1
# Fuc(a1-4)GlcNAc = target: Fuc(a1-4)GlcNAc
# Outline: as §1
# Gal(a1-3)Gal(b1-4)GlcNAc = target: Gal(a1-3)Gal(b1-4)GlcNAc
# Outline: as §1
# Gal3S(b1-4)GlcNAc6S = target: Gal3S(b1-4)GlcNAc6S
# Outline: as §1
# Gal3S6S(b1-4)GlcNAc = target: Gal3S6S(b1-4)GlcNAc
# Outline: as §1
# Gal3S6S(b1-4)GlcNAc6S = target: Gal3S6S(b1-4)GlcNAc6S
# Outline: as §1
# Gal4S6S(b1-4)GlcNAc = target: Gal4S6S(b1-4)GlcNAc
# Outline: as §1
# [33] = target: GlcNAc(b1-3)[GlcNAc(b1-4)][GlcNAc(b1-6)]GlcNAc
# Outline: as §1
# [34] = target: GlcNAc(b1-4)[GlcNAc(b1-6)]GalNAc
# Outline: as §1
# Kdn(a2-3)Gal(b1-3)GlcNAc = target: Kdn(a2-3)Gal(b1-3)GlcNAc
# Outline: as §1
# [35] = target: Man(a1-2)Man(a1-2)Man(a1-3)Man
# Outline: as §1
# Man(b1-4)GlcNAc = target: Man(b1-4)GlcNAc
# Outline: as §1
# [36] = target: Neu5Ac(a2-3)Gal(b1-3)[Fuc(a1-4)]GlcNAc(b1-3)Gal(b1-4)[Fuc(a1-3)]GlcNAc
# Outline: as §1
# [37] = target: Neu5Ac(a2-3)Gal(b1-4)GlcNAc(b1-3)Gal(b1-4)GlcNAc
# Outline: as §1
# [38] = target: Neu5Ac(a2-6)GalNAc(b1-4)GlcNAc
# Outline: as §1
# Neu5Gc(a2-6)GalNAc = target: Neu5Gc(a2-6)GalNAc
# Outline: as §1
binder,measurement,setting,value
BDCA2 ex-domain (Homo sapiens) (protein) MASHHHHHHIEGRGLNDIFEAQKIEWHESLVPRGSCPTPWTSFQSSCYFISTGMQSWTKSQKNCSVMGADLVVINTREEQDFIIQNLKRNSSYFLGLSDPGGRRHWQWVDQTPYNENVTFWHSGEPNNLDERCAIINFRSSEEWGWNDIHCHVPQKSICKMKKIY,glycan array binding signal (z-score),Fuc(a1-2)Gal(b1-4)Glc,-0.318
same,glycan array binding signal (z-score),[1],-0.022
same,glycan array binding signal (z-score),Fuc(a1-3)GlcNAc,-0.3
same,glycan array binding signal (z-score),[2],-0.204
same,glycan array binding signal (z-score),Gal(a1-4)Gal(b1-4)Glc,0.336
same,glycan array binding signal (z-score),Gal(b1-3)Gal(b1-4)GlcNAc,-0.245
same,glycan array binding signal (z-score),[3],8.6
same,glycan array binding signal (z-score),[4],-0.375
same,glycan array binding signal (z-score),[5],13.2
same,glycan array binding signal (z-score),Gal3S(b1-4)GlcNAc,-0.181
same,glycan array binding signal (z-score),Gal3S4S(b1-4)GlcNAc,1.81
same,glycan array binding signal (z-score),Glc(a1-6)Glc(a1-6)Glc,-0.187
same,glycan array binding signal (z-score),GlcA(b1-3)GlcNAc,-0.1
same,glycan array binding signal (z-score),[6],-0.208
same,glycan array binding signal (z-score),[7],-0.347
same,glycan array binding signal (z-score),[8],0.139
same,glycan array binding signal (z-score),Kdn(a2-3)Gal(b1-4)GlcNAc,0.619
same,glycan array binding signal (z-score),[9],-0.128
same,glycan array binding signal (z-score),[10],-0.559
same,glycan array binding signal (z-score),[11],-0.143
same,glycan array binding signal (z-score),[12],1.33
same,glycan array binding signal (z-score),[13],0.601
same,glycan array binding signal (z-score),[14],-0.385
same,glycan array binding signal (z-score),[15],-0.35
same,glycan array binding signal (z-score),[16],2.93
same,glycan array binding signal (z-score),[17],-0.101
same,glycan array binding signal (z-score),[18],0.319
same,glycan array binding signal (z-score),[19],-0.317
"RegIIIbeta (Mus musculus), P35230 (protein) MLPPTACSVMSWMLLSCLMLLSQVQGEDSLKNIPSARISCPKGSQAYGSYCYALFQIPQTWFDAELACQKRPGGHLVSVLNSAEASFLSSMVKRTGNSYQYTWIGLHDPTLGAEPNGGGWEWSNNDVMNYFNWERNPSTALDRAFCGSLSRASGFLKWRDMTCEVKLPYVCKFTG",glycan array binding signal (z-score),Fuc(a1-2)Gal(b1-4)Glc,-0.114
same,glycan array binding signal (z-score),Fuc(a1-2)Gal(b1-4)GlcNAc,-0.116
same,glycan array binding signal (z-score),[20],0.15
same,glycan array binding signal (z-score),Fuc(a1-3)GlcNAc,-0.114
same,glycan array binding signal (z-score),[21],-0.098
same,glycan array binding signal (z-score),[22],-0.105
same,glycan array binding signal (z-score),Gal(b1-4)Glc6S,-0.119
same,glycan array binding signal (z-score),Gal3S(b1-3)GalNAc,-0.124
same,glycan array binding signal (z-score),Gal4S(b1-4)GlcNAc,0.188
same,glycan array binding signal (z-score),Gal6S(b1-4)Glc,-0.116
same,glycan array binding signal (z-score),GalNAc(a1-3)Gal,-0.109
same,glycan array binding signal (z-score),[23],-0.103
same,glycan array binding signal (z-score),[24],-0.071
same,glycan array binding signal (z-score),[25],0.086
same,glycan array binding signal (z-score),[26],-0.118
same,glycan array binding signal (z-score),[19],0.106
same,glycan array binding signal (z-score),[27],-0.116
same,glycan array binding signal (z-score),[28],-0.122
"HMGB1 (Homo sapiens), P09429 (protein) MGKGDPKKPRGKMSSYAFFVQTCREEHKKKHPDASVNFSEFSKKCSERWKTMSAKEKGKFEDMAKADKARYEREMKTYIPPKGETKKKFKDPNAPKRPPSAFFLFCSEYRPKIKGEHPGLSIGDVAKKLGEMWNNTAADDKQPYEKKAAKLKEKYEKDIAAYRAKGKPDAAKKGVVKAEKSKKKKEEEEDEEDEEDEEEEEDEEDEDEEEDDDDE",glycan array binding signal (z-score),Fuc(a1-2)Gal(b1-4)Glc,-0.488
same,glycan array binding signal (z-score),[29],-0.246
same,glycan array binding signal (z-score),[30],-0.3
same,glycan array binding signal (z-score),[31],-0.269
same,glycan array binding signal (z-score),[32],-0.39
same,glycan array binding signal (z-score),Fuc(a1-4)GlcNAc,-0.341
same,glycan array binding signal (z-score),Gal(a1-3)Gal(b1-4)GlcNAc,-0.418
same,glycan array binding signal (z-score),Gal3S(b1-4)GlcNAc6S,3.64
same,glycan array binding signal (z-score),Gal3S6S(b1-4)GlcNAc,3.32
same,glycan array binding signal (z-score),Gal3S6S(b1-4)GlcNAc6S,4.75
same,glycan array binding signal (z-score),Gal4S6S(b1-4)GlcNAc,3.25
same,glycan array binding signal (z-score),GalNAc(a1-3)Gal,-0.403
same,glycan array binding signal (z-score),[33],-0.309
same,glycan array binding signal (z-score),[34],-0.433
same,glycan array binding signal (z-score),Kdn(a2-3)Gal(b1-3)GlcNAc,-0.363
same,glycan array binding signal (z-score),[35],-0.413
same,glycan array binding signal (z-score),Man(b1-4)GlcNAc,0.327
same,glycan array binding signal (z-score),[36],0.178
same,glycan array binding signal (z-score),[37],0.045
same,glycan array binding signal (z-score),[25],-0.332
same,glycan array binding signal (z-score),[38],0.028
same,glycan array binding signal (z-score),[28],0.015
same,glycan array binding signal (z-score),Neu5Gc(a2-6)GalNAc,-0.195
